These results are taken from PubChem BioAssay (Tox21).

Structures are written as SMILES. A number with no mark means an inactive call. Entries that show only a call come without a potency. Activity calls are given as the source filed them. Calls come from the whole dose curve; as a rule, active = well fitted curve in the direction sought with a large enough effect in the repeat runs; inconclusive = weak or mixed curves; inactive = flat fitted curve, though single readings scatter.

The assay in a line: qHTS assay to test for compound auto fluorescence at 460 nm (blue) in HEK293 cells (AID 720678). The note with it: blue autofluorescence 405/460 nm; series mostly up to 91.3 µM. An excerpt:
National Center for Advancing Translational Sciences [NCATS]
NIH Chemical Genomics Center [NCGC]
U.S. Environmental Protection Agency [EPA]
National Institutes of Environmental Health Sciences [NIEHS]
National Toxicology Program [NTP]
U.S. Food and Drug Administration [FDA]
Compound auto fluorescence often interferes with screening of the compound library against various biological targets and signaling pathways. Some of these compounds may have fluorophoric properties. Such properties may interfere with the assay outputs resulting in false positives and/or negatives. To decrease such complications and ensure the compound activities are relevant in terms of biological response, the Tox21 10K compound library was screened for auto fluorescence.
From the fluorophores used as reporter signals in our screening assays, the auto fluorescence equivalencies of compounds against three fluorophores have been evaluated: Triamterene, Fluorescein and Rose Bengal sodium for blue, green and red fluorescence, respectively. The fluorescence intensities were measured using Excitation/Emission wavelengths at 405/460nm, 485/535nm and 540/590nm for blue, green and red labels, respectively. This assay includes the blue fluorescence data.
Tox21 Assay Protocol Summary:
2,000 HEK293 cells in 5 uL of culture medium containing 10% dialyzed FBS per well were dispensed into black wall/clear bottom 1536-well plates using a Multidrop Combi Dispenser (Thermo Scientific). The assay plates were incubated for 4-5 hr at 37C to allow cell attachment to the well bottom, followed by the transfer of 23 nL compound or DMSO vehicle by a pintool work station (Kalypsys, San Diego, CA). After the assay plates were incubated overnight at 37C and 5% CO2, fluorescence intensities in the assay plates were measured by an Envision (PerkinElmer, Shelton, CT) plate reader using three labels for measuring blue, green and red fluorescence at […] 460, 535 and 590nm respectively.
In the case of `CNCC[C@@H](Oc1ccccc1C)c1ccccc1`, the Potency entry was “inactive”. As to `CC(C)=CCCC(C)CC=O` (stereo not given), the Potency entry is “inactive”.

Regarding `COCCO`, the Potency entry is “inactive”. Turning to `O=C1CCCCCO1`, the Potency entry is “inactive”.

As to `C[C@H](CCC(=O)O)[C@H]1CC[C@H]2[C@@H]3[C@H](O)C[C@@H]4C[C@H](O)CC[C@]4(C)[C@H]3CC[C@]12C`, the Potency entry was “inactive”. The same measure, in the same setting: then `O=C(O)C(c1ccc(Cl)cc1)c1ccc(Cl)cc1`, with “inactive”; and `CC(C)(C)c1cc(O)c(C(C)(C)C)cc1O`, with “inactive”.

In the case of `CC[C@]12CCCN3CCc4c(n(c5ccccc45)C(=O)C1)[C@@H]32`, the fluorescence, % of triamterene was 0.0203% [at 18.6 µM]. Regarding `Oc1ccc(Sc2ccc(O)cc2)cc1`, the Potency entry is “inactive”. With `O=[N+]([O-])c1cccc(Cl)c1Cl`, the Potency entry was “inactive”. Still for that read-out and setting: the value for `CCN1CCC[C@H]1CNC(=O)c1c(OC)ccc(Br)c1OC` was “inactive”; that for `COc1cc(C(C)(C)C)c(O)c(C(C)(C)C)c1` was “inactive”; that for `CC(=O)O[C@H]1C[C@@H]2CC[C@@H]3[C@H](CC[C@@]4(C)[C@H]3C[C@H]([N+]3(C)CCCCC3)[C@@H]4OC(C)=O)[C@@]2(C)C[C@@H]1N1CCCCC1` was “inactive”. `CC1=CC(=O)/C(=C(/C)O)C(=O)O1`: the Potency entry was “inactive”. Take `O=C(Nc1ccccc1)OCC(CN1CCCCC1)OC(=O)Nc1ccccc1` (stereo not given): the fluorescence, % of triamterene was 0.0079% [at 18.6 µM]. With `Cn1c(N)nc2nc[nH]c2c1=O`, the Potency result is “inactive”. Consider `CCCCOCCOCCOCCOCCO`, for which the Potency result was “inactive”. With `O=C(O)c1cccc(N(Cc2cccnc2)c2ccc(OC(F)F)c(OC(F)F)c2)c1`, the Potency entry is “inactive”. Still for that read-out and setting: then `CC(C)(C)C1CCCCC1O` (stereo not given), with “inactive”; and `Cc1ccccn1`, with “inactive”. Turning to `Cn1c(NCCN(CCO)CCCc2ccc([N+](=O)[O-])cc2)cc(=O)n(C)c1=O`, the Potency result is “inactive”. On the same count and under the same terms, the value for `CCOc1nc2cccc(C(=O)O)c2n1Cc1ccc(-c2ccccc2-c2nn[nH]n2)cc1` was “inactive”. With `Cc1c(Cn2ccnc2)c2ccccc2n1CCC(=O)O`, the Potency entry is “inactive”. Consider `CNS(=O)(=O)Cc1ccc2[nH]cc(CCN(C)C)c2c1`, for which the Potency entry is “inactive”. With `Cl/C(=C\n1cncn1)c1ccc(Cl)cc1Cl`, the Potency entry is “inactive”. Same read-out and setting: the value for `CCCCCOC(=O)c1ccc(O)cc1` was “inactive”; that for `NCCCOCCOCCOCCCN` was “inactive”.

Take `Cc1cc(O)ccc1N`: the Potency entry was “inactive”. `Nc1cnn([C@@H]2O[C@H](CO)[C@@H](O)[C@H]2O)c(=O)n1`: the Potency result was “inactive”.

For `CCCCCCCCCCCCCCCCCBr`, the fluorescence, % of triamterene is 0.159% [at 18.6 µM]. With `Cc1cccc(OCCOc2cccc(C)c2)c1`, the Potency entry was “inactive”.

Take `CC[C@H](C)[C@H](N)C(=O)O`: the Potency entry was “inactive”. The same measure, in the same setting: then `CN1CCN(C2=Nc3ccccc3Sc3ccc(Cl)cc32)CC1`, with “inactive”; and `O=S(=O)(O)c1ccc(O)c2ncccc12`, with “inactive”; and `NC(=S)N/N=C/c1cccnc1`, with “inactive”.

Consider `CCOc1ccc(NC(=O)CC(C)=O)cc1`, for which the Potency entry is “inactive”. Same read-out and setting: then `O=C(Cl)c1ccc([N+](=O)[O-])cc1`, with “inactive”. `N=C(N=C(N)N)N1CCOCC1`: the fluorescence, % of triamterene is -0.223% [at 18.6 µM]. Turning to `C=CC(=O)OCC(C)OCC(C)OCC(C)OC(=O)C=C` (stereo not given), the Potency result is “inactive”. Still for that read-out and setting: the value for `CC(C)c1ccccc1C(C)C` was “inactive”.
